In the library only some 5.9% were active in any assay of this set; here they are far more common.
VP16 counter: inhibits Gal4-VP16 luciferase reporter, ROR gamma counter-screen; Drosophila S2 Gal4-VP16 UAS-luciferase, luminescence, 20 h; Potency, µM (top dose mostly 53.6 µM), for inactives: at the highest dose activity, negative = inhibition, usual class: inhibitors; hit rate 3.5% among 310,000;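 further: Gal4-VP16 expression switched on by copper sulfate through the metallothionein promoter; potency means the concentration at half of the fitted maximal effect; nearly all actives have a fitted effect of over 50% in size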
FBPA coupling cs: coupling enzyme interference in Giardia aldolase counter-screen. coupling enzyme system counterscreen, AmpLite Red fluorescence. activity change, negative = inhibition, % at 58.2 µM, hits read low. hit rate 0.67% among 290,000; in the data active means activity change below about -30%
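Counterscreen lacking aldolase: glyceraldehyde-3-phosphate coupling-enzyme reagent preincubated 10 min at RT with compound (at 57.5 uM final), then substrate/coupling system with AmpLite Red added; fluorescence read at 525/598 nm after 20 min RT.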
GALK inh: inhibitors of human galactokinase; Potency, µM (highest dose often 57.5 µM), for inactives: top-dose activity change, negative = inhibition, hits mostly inhibitors; hit rate 0.007% among 270,000; P51570; Purified GALK, Kinase-Glo residual ATP luminescence; further: potency means the concentration at half of the fitted maximal effect
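GALK at 5 nM final was combined with compound, 35 uM ATP and 100 uM galactose in HEPES pH8.0 with MgCl2 and DTT. The reaction ran one hour at room temperature before luminescent ATP detection.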
RORg inh: inhibitors of mouse ROR gamma transcriptional activity. P51450. Potency, µM (titrated, usually from 53.6 µM), for inactives: top-dose activity change, negative = inhibition, hits mostly inhibitors. hit rate 5.4% among 310,000. AID 2551. Drosophila S2 Gal4-RORgamma UAS-luciferase reporter, 20 h; further: potency means the concentration at half of the fitted maximal effect; nearly all actives have a fitted effect of over 60% in size
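ROR gamma transcriptional activity was tracked as Gal4-UAS luciferase output in stably transfected Drosophila Schneider cells, with compound added 1 hr before 700 uM copper sulfate induction and a 20 hr ambient-temperature incubation.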
TrxR1 substrate: rat thioredoxin reductase 1 substrate activity | O89049 | purified TrxR1 substrate turnover, NADPH consumption readout | Potency, µM (top dose mostly 114 µM), for inactives: top-dose activity change, negative = substrate turnover | AID 588456 | hit rate 0.01% among 390,000; further: potency means the concentration at half of the fitted maximal effect; nearly all actives have a fitted effect of over 50% in size
Target sequence (O89049 whole entry, looked up): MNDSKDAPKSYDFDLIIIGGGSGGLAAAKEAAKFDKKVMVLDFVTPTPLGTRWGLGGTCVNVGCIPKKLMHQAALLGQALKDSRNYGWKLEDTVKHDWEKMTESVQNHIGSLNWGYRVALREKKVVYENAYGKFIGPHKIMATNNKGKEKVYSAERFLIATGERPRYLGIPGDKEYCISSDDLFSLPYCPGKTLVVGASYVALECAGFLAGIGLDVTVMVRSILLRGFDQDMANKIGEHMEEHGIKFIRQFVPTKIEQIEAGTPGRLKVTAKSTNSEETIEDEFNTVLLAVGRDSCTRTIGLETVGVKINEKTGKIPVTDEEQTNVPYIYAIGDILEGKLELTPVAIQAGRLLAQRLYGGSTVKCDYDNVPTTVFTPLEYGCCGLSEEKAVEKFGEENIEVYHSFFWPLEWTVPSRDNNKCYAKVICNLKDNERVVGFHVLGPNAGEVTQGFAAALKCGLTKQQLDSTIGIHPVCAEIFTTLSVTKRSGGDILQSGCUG
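Rat TrxR1, dispensed at 90 nM, was prereduced with 400 uM NADPH (final) for 5 min at ~22 deg C, then incubated with compound 15 min before 400 uM selenite. A first-read NADPH fluorescence drop versus no-compound background flagged substrates.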
rTrxR1 inhibitor: rat TrxR1 inhibition; O89049; recombinant rTrxR1, NADPH fluorescence consumption, selenite substrate; Potency, µM (series often up to 114 µM), without a hit: at the top dose activity change, negative = inhibition, most hits filed as inhibitors; hit rate 1% among 390,000; further: potency means the concentration at half of the fitted maximal effect; nearly all actives have a fitted effect of over 65% in size
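Rat TrxR1 (90 nM in the dispensed reagent) was pre-reduced with 400 uM NADPH for 5 min at room temperature, then incubated with compound for 15 min. After 400 uM selenite was added, NADPH fluorescence (Ex 340/Em 450 nm) was followed for 8 min.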
* hit, by the source's call; ? = inconclusive; . = not tested or not shown; [ ] = dose if it differs, or a comment. Unless noted, the call rests on the fitted dose curve; in most records, active means well fitted curve in the direction sought with a large enough effect; inconclusive means small, poorly fitted or top-dose-only effect, or another doubt; inactive means no such curve, though single readings can be large; an effect the other way counts as inactive or inconclusive. On the % scale 0 is the no-effect control and ±100 the full control effect.

SMILES	VP16 counter	FBPA coupling cs	GALK inh	RORg inh	TrxR1 substrate	rTrxR1 inhibitor
Cc1nn(CC(=O)N2CCCCC2)c(=O)c2cc3occc3n12	.	.	.	.	-5%	-12%
Cc1ccc(C)c(Cn2c(C)nc3c(sc(=S)n3-c3ccccc3)c2=O)c1	0%[10 µM]	4	-1%	-11%	-5%[57.1 µM]	17%[57.1 µM]
COc1ccc(CC(=O)Nc2cccc(S(=O)(=O)N3CCCCCC3)c2)cc1OC	11µM*	0	0%	-25%	-4%	12%
COc1ccc(CC(=O)N/N=C(\C)CC(=O)Nc2cccc(F)c2)cc1	9%	-2	-3%	-9%	-7%	-26%
Cc1sc2nc(CSc3ccccc3)nc(N3CCN(C)CC3)c2c1C	-4%	1	3%	-6%	-6%	3%
CN(C)S(=O)(=O)c1cccc(NC(=O)CSc2cccc3cccnc23)c1	?	0	1%	10µM*	38%	22%
Cc1nn(C(C)(C)C)c(OC(=O)c2cccc(F)c2)c1Sc1ccccc1	.	.	.	.	7%[2.29 µM]	28%
Cc1onc(-c2c(F)cccc2Cl)c1C(=O)Nc1nc2ccccc2[nH]1	?	0	1%	2.8µM*	8%[57.1 µM]	15%[57.1 µM]
Cc1ccc(C(C)C)c(OCC(=O)Nc2cc(-c3nc4ccccc4[nH]3)ccc2C)c1	.	.	.	.	7%	5%
CCN(CC)C(=O)c1sc(NC(=O)Cc2ccccc2)c(C#N)c1C	2%	-7	0%	6.3µM*	-8%	-10%
CC(=O)NC(CC(=O)Nc1nc(-c2ccc(N(C)S(C)(=O)=O)cc2)cs1)c1ccccc1 (configuration not stated)	11µM*	-3	-2%	4%	5%	12%
O=C(NCc1ccncc1)C1CCCN1S(=O)(=O)c1ccc(Cl)cc1 (configuration not stated)	-14%	.	-4%	0.63µM*	1%	8%
Cc1ccc(S(=O)(=O)c2ccc([N+](=O)[O-])cn2)cc1	3.5µM*	-14	1%	3.2µM*	-8%	0.45µM*
CC(C)(C)c1ccc(C(=O)N2CCCN(C(=O)c3ccc(C(C)(C)C)cc3)CC2)cc1	-4%	1	0%	?	-10%	9%[57.1 µM]
COc1cccc(CNC(=O)CCC2CCCN(C(=O)c3cscn3)C2)c1 (configuration not stated)	5%	3	4%	-10%	2%	21%
Cn1cccc1/C=N/NC(=O)Cn1cnc2ccccc21	?	-1	5%	8.9µM*	10%[57.1 µM]	12%[57.1 µM]
O=C(Nc1nnc(C2=COCCO2)o1)c1ccc(Br)cc1	0.5µM*	.	6%	0.79µM*	.	.
CCOC(=O)c1c(C)[nH]c2c1cc(O)c1ccccc12	?	-33*	-2%	-28%	-5%	-5%
CCOc1ccc(-n2ccnc2SCC(=O)Nc2ccc(OC)cc2OC)cc1	.	.	.	.	0%[57.1 µM]	7%[57.1 µM]
O=C1N/C(=N/N=C/c2ccco2)SC1Cc1ccccc1 (configuration not stated)	2.5µM*	1	3%	1µM*	-2%[57.1 µM]	17%
COC(=O)c1[nH]c(C)c(/C(O)=C2\C(=O)C(=O)N(CCCN3CCOCC3)C2c2ccccn2)c1C (configuration not stated)	-2%	-20	0%	-38%	-7%	25µM*
CCCCC/C=C\C/C=C\CCCCCCCC(=O)NC(C)C(=O)O (configuration not stated)	-8%	1	.	-16%	.	.
Cc1ccc(S(=O)(=O)NC(CC(=O)NCC2CCCO2)c2ccco2)cc1 (configuration not stated)	-2%	3	2%	1%	-8%	15%[57.1 µM]
CC(C)(C)c1nnc(NC(=O)c2ccc(Cl)nc2)s1	-12%	-36*	0%	3%	-3%	22%
CCOC(=O)C(NC(=O)c1cccc(Cl)c1)(OCc1ccc(F)cc1)C(F)(F)F (configuration not stated)	20µM*	-19	0%	?	-9%[57.1 µM]	-17%[57.1 µM]
SMILES	VP16 counter	FBPA coupling cs	GALK inh	RORg inh	TrxR1 substrate	rTrxR1 inhibitor
CC(=O)c1cccc(NC(=O)CN2C(=S)NC(C)(C)CC2C)c1 (configuration not stated)	16%	-1	-1%	0%	5%[57.1 µM]	20%[57.1 µM]
Cc1ccc(C(=O)NC(=S)N2CCCC2)cc1	5µM*	.	-7%	0.89µM*	6%	24%
CC(=O)N1CCN(c2nc(-c3ccco3)c3c(c2C#N)CC(C)(C)SC3)CC1	8%	1	2%	-33%	13%[57.1 µM]	?
O=C(Nc1ccc(Cc2ccncc2)cc1)C1CCC(N2C(=O)C3CCCCC3C2=O)CC1 (configuration not stated)	-13%	2	1%	31%	-2%	-1%
CCCCC(=O)NC(c1ccccc1OC)c1ccc2cccnc2c1O (configuration not stated)	4.5µM*	-2	-2%	5.6µM*	1%	28%
Cc1ccc(CNC(=O)C(OC(=O)c2cccs2)C(C)C)cc1 (configuration not stated)	-8%	-1	20%	11%	-3%[57.1 µM]	2%[57.1 µM]
S=C(NCc1ccco1)Nc1ccc(Oc2ccc(Cl)cc2)cc1	11µM*	0	0%	2.8µM*	4%[57.1 µM]	-15%
COc1cc2c(cc1OC)C(CCc1ccccc1)=NCC2	-8%	2	4%	-41%	369%	89µM*
CCOC(=O)c1cnc(-n2cc(C)cn2)nc1Nc1ccccc1OCC	-10%	.	-1%	1.8µM*	6%	15%
COC(=O)C1=C(O)/C(=C\c2ccc(CNS(=O)(=O)c3ccc(Cl)cc3)o2)N=C1C	?	-27	0%	?	-15%	28µM*
O=Cc1ccc(B(O)O)cc1	4%	2	.	-14%	4%	6%
O=[N+]([O-])c1cc2cccnc2c2ncccc12	2%	-6	-2%	-18%	-1%	15%
CC(C)(C)C(=O)NC(=S)Nc1ccccc1C(=O)NC1CCCCC1	22%	2	7%	?	7%	-16%
O=C(O)c1ccccc1-n1ncc2c1/C(=C/c1ccc(Cl)cc1)CC2	-4%	7	-5%	28%	.	.
NS(=O)(=O)c1cccc(NC(=S)NC(=O)C23CC4CC(CC(C4)C2)C3)c1	6%	0	-2%	12%	-10%	40µM*
O=C(c1cnn(-c2ccccc2)c1)c1cc(F)ccc1O	18%	0	-1%	1%	9%[57.1 µM]	17%[57.1 µM]
Nc1c(C(=O)Nc2ccccc2)sc2nc(-c3ccco3)ccc12	9%	-5	-1%	14%	15%	4µM*
CCN(CC(=O)Nc1c(F)cccc1F)C(=O)COc1ccc2c(c1)CCC2	.	.	.	.	-2%	-9%

Compound activity from PubChem BioAssay.
